In PubChem BioAssay AID902 (National Center for Advancing Translational Sciences (NCATS), 2007):
About 1,900 (1.5%) of roughly 130,000 compounds were called active. Roughly 5% stayed inconclusive and do not appear here. What follows is part of a selection rich in actives, with near analogues and random picks from the rest. A number with no mark means an inactive call. The call rests on the fitted dose curve; in most records, active means well fitted cell-killing curve with a large enough effect; inconclusive means small, poorly fitted or top-dose-only effect; inactive means no such curve, though single readings can be large or run the other way.

Test: qHTS Screen for Compounds that Selectively Target Cancer Cells with p53 Mutations: Cytotoxicity of p53ts Cells at the Nonpermissive Temperature; further: nearly all actives have a fitted effect of over 55% in size
Conditions: H1299-p53A138V viability at 39C, ATP luminescence, 24 h; series mostly up to 46.1 µM; activity change, negative = cell killing: at the top concentration
On the % scale 0 is the no-effect control and ±100 the full control effect; potency means the concentration at half of the fitted maximal effect.

| SMILES | activity change, negative = cell killing | Potency |
| --- | --- | --- |
| COc1ccccc1-c1cc(C(F)(F)F)nc(S(=O)(=O)CCCC(=O)Nc2ccc(F)cc2F)n1 | -100% |  |
| Cc1cccc(N2CCN(S(=O)(=O)c3ccc4[nH]c5c(c4c3)CCCCC5)CC2)c1C | 7.92% |  |
| CCCCOc1ccc(C(=O)N2CC(=O)Nc3ccc(Br)cc3C2c2ccc(F)cc2)cc1 (stereo not given) | 6.43% |  |
| O=C(CCOc1ccccc1)N(Cc1cccnc1)c1nc2ccc(Cl)cc2s1 | 2.01% |  |
| Cc1cccc(N2CCN(C(=O)c3ccc4c(c3)CCN4S(=O)(=O)c3ccccc3)CC2)c1C | -24.6% |  |
| Cc1ccn2c(Nc3ccc4c(c3)OCCO4)c(-c3ccc(C)s3)nc2c1 |  | 12.6 µM (active) |
| Oc1c(C(c2ccccn2)N2CCOCC2)ccc2cccnc12 (stereo not given) |  | 12.6 µM (active) |
| Cc1ccc2nc(CC(=O)c3ccc4ccccc4c3)c(=O)[nH]c2c1 | 2.32% [at 9.22 µM] |  |
| COc1cc(CNCCSc2nnnn2C)ccc1OCc1c(F)cccc1Cl | -22.3% |  |
| CCCN(C(=O)Cn1cc(S(=O)(=O)N2CCN(c3ccccc3F)CC2)c2ccccc2c1=O)c1cccc(C)c1 | 11.6% |  |
| COc1ccc(CNC(=O)CSc2n[nH]c(-c3ccc(F)cc3)n2)cc1 | -5.34% |  |
| CCOC(=O)c1c(S(=O)(=O)N2CCCC(C(=O)NCc3ccc(F)cc3)C2)c(C)n(CC)c1C (stereo not given) | -13.8% |  |
| CCOc1ccc(C(=O)/C=C/c2cn(CC(O)CN3CCCCCC3)c3ccccc23)cc1 (stereo not given) |  | 10 µM (active) |
| CCC1CCCCN1C(=O)Cn1c(=O)n(CCCCCC(=O)NCc2ccccc2)c(=O)c2sccc21 (stereo not given) | -0.145% |  |
| COc1ccccc1C1C(C(=O)N2CCCCC2)=C(C)Nc2nc3ccccc3n21 (stereo not given) | -9.81% |  |
| Cc1ccc(N(CC(=O)NCc2ccc(Cl)cc2)S(=O)(=O)N(C)C)cc1 | -7.17% |  |
| Cc1ccccc1-c1nc(CS(=O)(=O)CC(=O)Nc2cc(Cl)cc(Cl)c2)c(C)o1 |  | 20 µM (active) |
| Cc1ccc(NC(=O)c2ccc3[nH]c(C)cc(=O)c3c2)c(C)c1 | 10.7% |  |
| COc1ccccc1Nc1c2c(nc3ccc(NC(=O)/C=C/c4cc(OC)c(OC)c(OC)c4)cc13)CCCC2 |  | 15.8 µM (active) |
| COC(=O)c1ccc(-c2nc3cc(NC(C)=O)ccc3o2)cc1 | -4.16% |  |
| CCC1(C)CC(=O)c2c(ccc3oc(C(=O)Nc4ccc(C(C)=O)cc4)c(C)c23)O1 (stereo not given) | -27.1% |  |
| COc1ccc(-c2cc3ccc(OCc4nn[nH]n4)cc3oc2=O)cc1 |  | 12.6 µM (active) |
| CCCCCn1c(=O)[nH]c2cc(C(=O)Nc3ccc(F)cc3)ccc2c1=O | 4.84% |  |
| Cn1nc(-c2ccccc2)c(-c2ccccc2)c(C(=O)Nc2ccc(S(N)(=O)=O)cc2)c1=O | -13.6% |  |
| COc1ccc(-c2noc(CSc3nnc(-c4ccccc4)n3-c3ccc(F)cc3)n2)c(OC)c1 | -12.5% |  |
| CC1Cc2cc(S(=O)(=O)CCC(=O)Nc3ccc(F)c(Cl)c3)ccc2N1C(=O)C1CC1 (stereo not given) | -11.4% |  |
| Cc1oc(C)c2c(=O)cc(-c3ccc4c(c3)OCO4)cc(OC(=O)c3ccc(Cl)cc3)c12 | -0.429% |  |
| COc1ccc2nc(Nc3nc4cc5c(cc4s3)OCCO5)sc2c1 | -17.6% |  |
| CCC(C)c1ccc2oc(-c3ccc(NC(=O)c4cc5ccccc5o4)cc3)nc2c1 (stereo not given) | 12.3% |  |
| Cc1noc(/C=C/N(C)C)c1S(=O)(=O)N1CCCC(C(=O)Nc2cccc(F)c2)C1 (stereo not given) | -0.583% |  |
